The source of these data is PubChem BioAssay (NCATS).

Inconclusive results are not listed. Where a call stands in place of a potency, no number is given. The source made the active and inactive calls. Calls come from the whole dose curve; as a rule, active = well fitted inhibition curve with a large enough effect; inconclusive = small, poorly fitted or top-dose-only effect; inactive = flat fitted curve, though single readings scatter.
Potency is the fitted concentration of half-maximal effect.

The test is described as follows: P-glycoprotein substrates identified in KB-8-5-11 adenocarcinoma cell line, qHTS therapeutic library screen (AID 1346987). Note: nearly all actives have a fitted effect of over 65% in size. The note with it: KB-8-5-11 (P-gp overexpressing) viability, CellTiter-Glo, 72 h; series mostly up to 44.5 µM. Put shortly: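 Compounds are pinned in dose-response onto KB-8-5-11 cells (500 cells/well, colchicine-free medium) and left 72 h at 37 degree C. CellTiter-Glo luminescence then yields AC50 values.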
`C=CC1(C)CC(OC(=O)/C(C)=C\COC(C)=O)C(C(=C)C(=O)O)C(O)C1C(=C)CO` (centres undefined): the Potency result was “inactive”.
On the same count and under the same terms, the result for `COc1ccc([C@H]2CNC(=O)C2)cc1OC1CCCC1` reads “inactive”; that for `CN(C)C/C=C/C(=O)Nc1cc2c(Nc3ccc(F)c(Cl)c3)ncnc2cc1OC1CCOC1` (centres undefined), 14600 nM (active).
Regarding `CC1=C(C(=O)O)/C(=C\CO[C@@H]2O[C@H](CO)[C@@H](O)[C@H](O)[C@H]2O)C(OC(=O)/C=C/c2ccc(O)cc2)C1` (some centres undefined), the Potency entry was “inactive”.
On to `COCC1OC(OC(C)(C)C2CCC3(C)C=C(C4CCC5C4(C)CC(O)C4OC(C(C)(C)OC6OC(CO)C(O)C(O)C6NC(C)=O)CCC45C)CCC3O2)C(NC(C)=O)C(O)C1O` (centres undefined), for which the outcome was “inactive [at 9.29 µM]”.
For the compound `CC(C)C(CO)Nc1nc(Nc2ccc(C(=O)O)c(Cl)c2)c2ncn(C(C)C)c2n1` (centres undefined), the Potency entry is “inactive”.
With `CC(=O)O[C@@H]1c2c(C)coc2C(=O)[C@@]23O[C@@H]2CC[C@H](C)[C@@]13C`, the Potency entry is “inactive”.
As to `O=C(CCCCN1CCOCC1)Nc1ccc(-c2cccnc2)cc1`, the Potency entry was “inactive”.
For `C[C@@H](Oc1cc(-n2cnc3ccc(OC4CCN(C)CC4)cc32)sc1C(N)=O)c1ccccc1C(F)(F)F`, the Potency was 206 nM (active).
On the same count and under the same terms, to `CC[C@H]1OC(=O)[C@H](C)[C@@H](O[C@H]2C[C@@](C)(OC)[C@@H](O)[C@H](C)O2)[C@H](C)[C@@H](O[C@@H]2O[C@H](C)C[C@H](N(C)C)[C@H]2O)[C@](C)(O)C[C@@H](C)C(=O)[C@H](C)[C@H]2OC(=O)O[C@@]21C` belongs “inactive”; to `CNC(=O)c1ccccc1Nc1nc(Nc2ccc3c(c2OC)CCC[C@@H](N2CCN(CCO)CC2)C3)ncc1Cl`, 10300 nM (active); to `C[C@@H]1[C@H]2[C@H](O[C@@H]3O[C@H](CO)[C@@H](O)[C@H](O)[C@H]3O)OC=C(C(=O)O)[C@H]2C[C@@H]1O`, “inactive”.
With `CO[C@H]1C[C@@H]2CC[C@@H](C)[C@@](O)(O2)C(=O)C(=O)N2CCCC[C@H]2C(=O)O[C@H]([C@H](C)C[C@H]2CC[C@@H](OP(C)(C)=O)[C@H](OC)C2)CC(=O)[C@H](C)/C=C(\C)[C@@H](O)[C@@H](OC)C(=O)[C@H](C)C[C@H](C)/C=C/C=C/C=C/1C`, the Potency result was “inactive”.
Same read-out and setting: the result for `C=C1C[C@]23C[C@H]1CC[C@H]2[C@]1(C)CCC[C@@](C)(C(=O)O)[C@H]1[C@@H]3C(=O)O` reads “inactive”; that for `COc1cc2c(cc1OC)N1C(=O)C[C@]34C=CCN5CC[C@@H]2[C@@H](CC3)[C@]514`, “inactive”; that for `CC(C)CCC1(O)C(=O)C(C)(C)C(O[C@@H]2O[C@H](CO)[C@@H](O)[C@H](O)[C@H]2O)C(C)(C)C1O` (some centres undefined), “inactive”.
Turning to `CC1(C)CCC[C@@]2(C)C1[C@H](OC(=O)/C=C/C=C/C(=O)O)C=C1COC(=O)[C@@]12O` (some centres undefined), the Potency result is “inactive”.
Take `COc1cc2c(cc1OC)-c1[nH]nc(Nc3cccc(F)c3)c1C2`: the Potency was 92 nM (active).
The same measure, in the same setting: to `O=C1NC(Cc2ccccc2)C(=O)N2CCCC12` (centres undefined) belongs “inactive”.
Same read-out and setting: the result for `COc1cccc(-c2cc(NCc3ccc4c(c3)OCO4)nc(N)n2)c1` reads 164 nM (active).
Consider `CC(=O)C1=C(C)N(c2cccc(C(F)(F)F)c2)C(=O)N[C@H]1c1ccc(C#N)nc1`, for which the activity change, negative = cytotoxicity is -2.98% [at 9.29 µM] (inactive).
Regarding `CC(=O)OC1C(c2ccccc2)CCC(c2ccccc2)C1OC(C)=O` (centres undefined), the Potency result is “inactive”.
The same measure, in the same setting: the result for `C[C@@H]1C(=O)O[C@H](C)[C@H]1CC(=O)[C@](C)(O)[C@H]1CC[C@@]2(O)C3=CC(=O)[C@@H]4C[C@@H](O)[C@@H](O)C[C@]4(C)C3CC[C@]12C` (some centres undefined) reads “inactive”.
The same measure, in the same setting: the result for `CC(=O)O[C@H]1CC[C@H](C)[C@@]2(C)[C@H](OC(C)=O)c3c(C)coc3C(=O)[C@H]12` reads “inactive”.
As for `COC(=O)/C=C/C12COC(C)(C)C1C(O)C(OC(C)=O)C1(C)C2CCC2(C)C(c3ccoc3)OC(=O)C3OC321` (centres undefined), the Potency result was “inactive”.
The same measure, in the same setting: to `C[C@@]1(O)[C@H](O)[C@@H](CO)O[C@H]1n1ccc(N)nc1=O` belongs “inactive”; to `O=C(/C=C\c1ccc(O)cc1)N[C@@H](Cc1ccc(O)cc1)C(=O)O`, “inactive”.
Regarding `CC(Oc1ccc2[nH]nc(/C=C/c3cnn(CCO)c3)c2c1)c1c(Cl)cncc1Cl` (centres undefined), the Potency is 1030 nM (active).
On to `C[C@@H]1CCC2C(C)(C)[C@H](O)CC[C@]2(C)[C@@]12Cc1c(O)cc3c(c1O2)CN([C@@H](CCC(=O)O)C(=O)O)C3=O` (some centres undefined), for which the Potency result was “inactive”.
Same read-out and setting: to `C=C[C@H]1[C@H](O[C@@H]2O[C@H](CO)[C@@H](O)[C@H](O)[C@H]2O)OC=C(C(=O)OC)[C@H]1CC(=O)O` belongs “inactive”.
As to `C=C1C(=O)O[C@@H]2C/C(C)=C\C(=O)/C=C(\C)[C@@H](OC(=O)/C(C)=C\C)[C@H](O)[C@@H]12`, the Potency was 4040 nM (active).
Take `OCC(CO[C@@H]1O[C@H](CO)[C@@H](O)[C@H](O)[C@H]1O)c1ccc2c(c1)OCO2` (some centres undefined): the Potency entry was “inactive”.
On to `CNC(=O)c1ccccc1Nc1nc(Nc2ccc3c(c2OC)CCCC(N2CCN(CCO)CC2)C3)ncc1Cl` (centres undefined), for which the Potency is 8200 nM (active).
Take `CC1(C)CC[C@]2(C(=O)O)[C@H](O)C[C@]3(C)C(=CCC4[C@@]5(C)CC[C@H](O[C@@H]6O[C@H](CO[C@@H]7OC[C@H](O)[C@H](O)[C@H]7O[C@@H]7OC[C@@H](O)[C@H](O)[C@H]7O)[C@@H](O)[C@H](O)[C@H]6O[C@@H]6O[C@H](CO)[C@@H](O)[C@H](O)[C@H]6O)C(C)(C)C5CC[C@]43C)[C@@H]2C1` (some centres undefined): the activity change, negative = cytotoxicity is 6.47% [at 9.29 µM] (inactive).
`C[C@]12C[C@@H](O)[C@@H]3C[C@@]1(O[C@@H]1O[C@H](CO)[C@@H](O)[C@H](O)[C@H]1O)[C@]3(COC(=O)c1ccccc1)C(=O)O2`: the Potency result is “inactive”.
With `O=C(CSc1nc2c(c(=O)n1-c1ccccc1)SCC2)Nc1ccc(-c2ccccc2)cn1`, the Potency was 82 nM (active).
With `c1cc(Nc2cc(C3CC3)[nH]n2)nc(Nc2ccc3nc[nH]c3c2)n1`, the Potency was 6510 nM (active).
`C=CC(C)(O)CC/C=C(\C)C(=O)OC1C(O)C(CO)OC(OC(=O)C23CCC(C)(C)CC2C2=CCC4C5(C)CCC(OC6OC(COC7OCC(OC(C)=O)C(O)C7OC7OC(COC(C)=O)C(O)C(O)C7O)C(O)C(O)C6O)C(C)(C)C5CCC4(C)C2(C)C(O)C3O)C1OC1OCC(OC2OCC(O)C(OC3OCC(O)C(O)C3O)C2O)C(O)C1O` (centres undefined): the activity change, negative = cytotoxicity was 9.63% [at 5.11 µM] (inactive).
`N#Cc1ccc(C(=O)N2CCC3(CC2)N=C(N)c2c(F)ccc(F)c2N3)cn1`: the Potency entry is “inactive”.
